LASV entry inh: inhibitors of Lassa virus binding or cell entry | Lassa virus pseudotype entry inhibition, cell reporter | Potency, µM (series often up to 37.9 µM), hits mostly inhibitors | 300,000 compounds, 1.2% hits | AID 540256; calls by dose curve; tested in HEK293 cells; also: nearly all actives have a fitted effect of over 50% in size
Marburg entry inh: Marburg virus entry inhibition; AID 540276; Potency, µM (doses to about 37.8 µM), hits mostly inhibitors; Marburg virus pseudotyped entry inhibition, cell reporter; 300,000 compounds, 1.8% hits; calls by dose curve; tested in HEK293 cells
Pf growth 96h: P. falciparum growth inhibition at 96 hours. 320,000 compounds, 6.9% hits. P. falciparum luciferase reporter growth, 96 h. Potency, µM (top dose mostly 28.7 µM), hits mostly inhibitors
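Parasite growth measured via integrated firefly luciferase reporter in P. falciparum. Infected erythrocytes at 2% hematocrit, 0.05% parasitemia final were treated 96 hours at 37 C under 5% CO2, and luminescence was read.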
HCV inh: HCV inhibition | Huh7.5.1 HCVcc-Cre infection, luciferase reporter, 44 h | Potency, µM (top dose mostly 41.8 µM), actives largely listed as inhibitors | 340,000 compounds, 3.4% hits | AID 651820
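Antiviral activity was scored by luciferase reporter output from cells infected with HCVcc-Cre (~0.5 moi) in presence of compound, 44 h infection period, cells seeded 1,000/well 4 h prior.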
Pf growth 48h: P. falciparum growth inhibition at 48 hours (one generation). 310,000 compounds, 5.9% hits. P. falciparum luciferase growth in erythrocytes, 48 h. Potency, µM (titrated, usually from 28.7 µM), most hits filed as inhibitors. AID 504832
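Luciferase-expressing P. falciparum in infected erythrocytes (2% hematocrit, 0.1% parasitemia final) in RPMI 1640/0.5% Albumax were exposed to compound for 48 hours at 37 C, 5% CO2; growth read as luminescence.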
HCMV antiviral: human cytomegalovirus inhibition | HFF cells, HCMV-luciferase reporter, 72 h; active compounds read low | activity change, negative = inhibition, % at 57.5 µM | 410,000 compounds, 4.5% hits; in the data active = activity change below about -60%; inconclusive = no clear call, values can overlap the other calls; inactive = above about -39%
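Two compound doses tested in HFFs infected with HCMV-luciferase, MOI 1 PFU/cell, 72 h at 37C. Lysate luminescence read with OneGlo; data normalized against buffer-only and 10uM Salinomycin inhibitor controls.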
Numbers stand for hits; 0 = inactive; ? = inconclusive; - = no result given; [ ] = dose if it differs, or a comment. Hits are enriched below; roughly 14% of the tested compounds scored in any of these assays. Unless noted, calls follow the shape of the dose curve; as a rule, active = well fitted inhibition curve with a large enough effect; inconclusive = small, poorly fitted or top-dose-only effect, or another doubt; inactive = no such curve, though single readings can be large or run the other way.

SMILES	LASV entry inh	Marburg entry inh	Pf growth 96h	HCV inh	Pf growth 48h	HCMV antiviral
CCC(C(=O)NCc1ccc2c(c1)CCN2C(=O)c1ccc(F)cc1)c1ccccc1 (stereo not drawn)	?	-	-	-	-	0
O=C(COc1ccccc1)NCC(=O)Nc1ccc(S(=O)(=O)NCc2ccco2)cc1	0	0	-	0	0	-103.1
COc1c(F)c(F)c(C(=O)Nc2ccccc2N2CCN(C(=O)C(C)C)CC2)c(F)c1F	0	0	0	?	0.93µM	0
O=C(CC1S/C(=N/N=C/c2c[nH]c3ccccc23)NC1=O)Nc1ccccc1 (stereo not drawn)	?	0	0	0	0	0
COc1ccc(C(=S)N2CCN(c3ccccc3C)CC2)cc1OC	?	?	-	0	-	0
CC1COC(C)(CC(=O)NN2C(=O)c3ccccc3C2=O)O1 (stereo not drawn)	0	0	2.6µM	0	0	0
CCCCCc1cc(=O)oc2c(C(CCN3CCN(c4ccccc4)CC3)c3ccc(N(C)C)cc3)c(OC)cc(OC)c12 (stereo not drawn)	-	-	?	0	?	0
CN(CC(=O)Nc1ccc(Cl)c(C(F)(F)F)c1)C(=O)C1CCC1	0	0	?	?	?	0
O=C(CN1CCN(C(=O)c2cccc(S(=O)(=O)N3CCCC3)c2)CC1)Nc1ccc(F)cc1	0	0	?	0	?	?
Cc1c(CCOC(=O)CC23CC4CC(CC(C4)C2)C3)sc[n+]1Cc1ccccc1	0	0	?	0	7.4µM	?
O=C(C1CCCN(S(=O)(=O)c2cccs2)C1)N1CCN(c2cccc(Cl)c2)CC1 (stereo not drawn)	?	?	-	-	-	0
Cc1oc(-c2cccc(Cl)c2)nc1CN1CCCC(C(=O)NCCCN2CCOCC2)C1 (stereo not drawn)	0	?	0	?	12µM	0
COc1ccccc1CNC(=O)c1ccccc1N(C)S(C)(=O)=O	0	0	-	0	0	0
CC(C)C(=O)N[C@H]1CCC2C3CC=C4C[C@@H](O)CC[C@]4(C)C3CC[C@@]21C (stereo partly drawn)	0	0	-	0	-	0
O=C1N/C(=C\c2ccc(O)cc2)C(=O)c2ccccc21	?	?	0	11µM	?	-
COc1ccc(/C=C2\C(=O)N(Cc3ccc(F)cc3)CC(=O)N2Cc2ccccc2)cc1	?	?	15µM	0	10µM	0
CCOC(=O)c1ccc(-[n+]2c(-c3ccccc3)cc(-c3ccccc3)cc2-c2ccccc2)cc1	-	-	1.2µM	0.63µM	2.9µM	-
Cc1cc(NC(=O)c2ccc(-c3ccc(Br)cc3)o2)cc(-c2nc3ncccc3o2)c1O	0	0	-	-	-	0
Cn1ncc2c(NCc3cccc(Cl)c3)ncnc21	0	-	-	-	-	0
COc1ccc(C(=O)NN=C2CCCC2)cc1	-	-	9.3µM	0	0	0
COc1ccc(N/N=C(\C=N\O)C(=O)c2ccc(OC)cc2)cc1	2.8µM	?	0	0	-	0
CCC(C)N(C(=O)Cn1nnc2ccccc21)C(C(=O)Nc1ccc(F)cc1)c1cccc(OC)c1 (stereo not drawn)	?	?	10µM	0	?	0
CC1CCN(C(=O)c2[nH]cnc2C(=O)N(C)CCO)CC1	-	-	-	-	-	0
O=C(CCCCCN1C(=O)c2ccccc2C1=O)NCc1ccco1	0	0	1µM	0	-	0
COCCN1C(=O)NC(CCc2ccccc2)C(C(C)=O)=C1C (stereo not drawn)	-	0	-	-	-	-
SMILES	LASV entry inh	Marburg entry inh	Pf growth 96h	HCV inh	Pf growth 48h	HCMV antiviral
CC1(C)Cc2cccc(OCC(=O)N3CCN(S(=O)(=O)c4ccccc4)CC3)c2O1	?	?	4.65µM	0	?	0
CC(=O)OCC(COC(C)=O)(CN1C(=O)c2ccccc2C1=O)CN1C(=O)c2ccccc2C1=O	-	-	-	-	-	0
O=C(c1ccc2c(=O)n(C3CCCC3)c(=S)[nH]c2c1)N1CCN(C2CCCCC2)CC1	0	0	0	0	0	0
COc1cccc(/C(O)=C/c2nc3ccc(C(=O)NCCc4ccc(Cl)cc4)cc3[nH]c2=O)c1	?	?	0	0	0	?
COc1ccccc1NC(=O)c1sc2ncn(Cc3cccc4ccccc34)c(=O)c2c1C	?	0	9.3µM	0	0	?
CCOC(=O)c1cccc(NC(=O)CCS(=O)(=O)c2ccc3c(c2)CCN3C(=O)CC)c1	0	0	-	-	-	0
Cc1sc(NC(=O)c2ccc(Br)s2)c(C(N)=O)c1C	?	?	-	11.2µM	0	0
Cc1cc(N2CCN(c3ccccc3)CC2)nc(-n2nc(C)cc2C)n1	0	?	0	-	3.7µM	0
COc1cc2c(cc1OC)C(c1ccc(-c3cc(Cl)ccc3Cl)o1)=NCC2	?	?	0	?	-	-
Cc1ccc(NS(=O)(=O)c2cc(C(=O)NCCSc3ccc(C)cc3)ccc2C)cc1	?	?	12µM	?	?	-98
Cc1cc(NC(=O)c2cc(-c3ccccc3Cl)nc3ccccc23)no1	0	?	?	0	13.1µM	?
O=[N+]([O-])c1ccc(-n2nnnc2CN2CCOCC2)cc1	0	0	6.57µM	0	0	0
Cc1ccc(-n2nnnc2-c2cnc3ccc(Cl)cc3c2-c2ccccc2)cc1	?	?	?	10µM	?	?
COc1ccccc1NS(=O)(=O)c1cc(NC(=O)C(C)(C)C)ccc1N1CCOCC1	0	0	?	?	?	0
CCN1CCN(Cc2ccc(NC(=O)c3cc(NC(=O)C4=NN(c5ccccc5)C(=O)C4)cc(OC)c3)cc2C(F)(F)F)CC1	-	-	0.329µM	0	0.928µM	0
O=c1[nH]c(=O)c2[nH]c(=O)[nH]c2[nH]1	-	-	0	-	0	-
Cc1ccccc1C(=O)NCC(=O)Nc1ccc(C)c(S(=O)(=O)N2CCCCCC2)c1	?	?	?	8.9µM	0	0
O=C(COC(=O)c1cc(S(=O)(=O)N2CCCCC2)ccc1N1CCOCC1)c1ccc(Cl)cc1	?	?	13.1µM	?	11.7µM	0
Nc1c(Cl)cc(C2=NCCn3nc4cc(C(F)(F)F)ccc4c32)cc1Cl	-	-	?	?	?	0
OC[C@@H]1CN(Cc2ccc(F)cc2)C[C@H](n2cnc3c(N4CCOCC4)ncnc32)O1	-	-	-	-	-	0
Cc1cccc(-n2ncc3c2CCCC3NC(=O)CN2CCOC2=O)c1C (stereo not drawn)	-	-	0	0	0	0
COc1ccc(OC)c(C2C(C(=O)O)c3ccccc3C(=O)N2C)c1 (stereo not drawn)	0	0	0	0	0	0
CC(C)(C)c1ccc(S(=O)(=O)N2CCN(Cc3noc(CCC(=O)N4CCCCC4)n3)CC2)cc1	0	-	-	-	-	0
CCOc1ccc(NC(=O)Nc2nc(SCC)ns2)cc1	?	?	4.1µM	?	0	-61
COc1ccc(C(=O)c2cn(Cc3ccccc3F)c3ccc(F)cc3c2=O)cc1	?	0	-	-	-	?
Clc1cc(Cl)c(OCCCCn2cncn2)c(Cl)c1	-	-	0.29µM	0	0	0
Cc1cc(Cl)ccc1OCC(=O)NCc1ccncc1	0	0	0	0	0	0
COC1=C[C@H](C(=O)N2CCCC2)[C@H](C)[C@@H](c2ccccc2)CC1=O	?	0	-	-	-	-
CCC1=C(OC(=O)N(CC)CC)N2C(=O)OC(=NCC3CC3)[C@]2(C)[C@H]2C1=CC[C@H]1C(=O)NC(=O)[C@H]12	-	-	?	0[8.37 µM]	?	0
C[C@H]1CCC(=O)N([C@H](CSc2ccc(Br)cc2)Cc2ccccc2)CC1	-	-	?	0	?	0

Screening data from PubChem.
